Assay results: PubChem BioAssay AID1159580 (chemical genetic matrix, 2015)
“And” between values parts separate entries of the source, which are not always exact repeats. Equal entries are not always repeated. The campaign covered roughly 5,500 compounds. About 2,000 (36%) were called active. Not shown: some 18% with an inconclusive outcome. No stated cut-off is given here; in the data, active means normalized growth mostly below about 0.91 (no sharp cut-off); inconclusive means no clear call, values can overlap the other calls; inactive means mostly above about 0.92. Some of the results follow.

Test: chemical genetic growth profiling, strain panel (AID 1159580);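 further: tested at 20 µM; growth read once vehicle control cultures reached saturation at 30 °C; 1 = growth at the plate median or of vehicle wells; lower values mean less growth of the strain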
Settings: growth OD

Measured: normalized growth

CN1Cc2c(N)cccc2C(c2ccccc2)C1 (centres undefined)
inactive: S. cerevisiae deletion strains, locus YJR075W, strain HOC1, active compounds read low 1.01 and 0.995 | S. cerevisiae deletion strains, locus YKL009W, strain mrt4, active compounds read low 1 | S. cerevisiae deletion strains, locus YKL068W, active compounds read low 1 | S. cerevisiae deletion strains, locus YKL085W, strain MDH1 (second series), active compounds read low 1.01 | S. cerevisiae deletion strains, locus YKL085W, strain MDH1, active compounds read low 1.01 | S. cerevisiae deletion strains, locus YKL160W, strain elf1, active compounds read low 1.02 | S. cerevisiae deletion strains, locus YKL190W, strain CNB1, active compounds read low 1.01 | S. cerevisiae deletion strains, locus YKR001C, strain vps1, active compounds read low 1 | S. cerevisiae deletion strains, locus YKR026C, strain gcn3, active compounds read low 1.01 | S. cerevisiae deletion strains, locus YKR091W, strain srl3, active compounds read low 1 | S. cerevisiae deletion strains, locus YLL001W, strain dnm1, active compounds read low 1.01 | S. cerevisiae deletion strains, locus YLL026W, active compounds read low 1.01 | S. cerevisiae deletion strains, locus YLL041C, strain sdh2, active compounds read low 1.01 | S. cerevisiae deletion strains, locus YLR027C, strain aat2, active compounds read low 1.02 | S. cerevisiae deletion strains, locus YLR039C, strain RIC1, active compounds read low 1.03 | S. cerevisiae deletion strains, locus YLR058C, strain SHM2, active compounds read low 1 | S. cerevisiae deletion strains, locus YLR102C, strain apc9, active compounds read low 1.01 | S. cerevisiae deletion strains, locus YLR113W, strain HOG1, active compounds read low 0.982 | S. cerevisiae deletion strains, locus YLR221C, strain rsa3, active compounds read low 0.994 | S. cerevisiae deletion strains, locus YLR258W, strain gsy2, active compounds read low 0.99 | S. cerevisiae deletion strains, locus YLR262C, strain YPT6 (second series), active compounds read low 1.03 | S. cerevisiae deletion strains, locus YLR262C, strain YPT6, active compounds read low 1.05 | S. cerevisiae deletion strains, locus YLR268W, strain sec22, active compounds read low 1.02 | S. cerevisiae deletion strains, locus YLR320W, strain mms22, active compounds read low 0.971 | S. cerevisiae deletion strains, locus YLR330W, strain CHS5, active compounds read low 1.01 | S. cerevisiae deletion strains, locus YLR342W, strain FKS1 (second series), active compounds read low 1.06 | S. cerevisiae deletion strains, locus YLR342W, strain FKS1, active compounds read low 1.01 | S. cerevisiae deletion strains, locus YLR357W, strain rsc2, active compounds read low 0.982 | S. cerevisiae deletion strains, locus YLR370C, strain arc18, active compounds read low 1 | S. cerevisiae deletion strains, locus YLR371W, strain rom2, active compounds read low 1.02 | S. cerevisiae deletion strains, locus YLR384C, strain iki3, active compounds read low 1.01 | S. cerevisiae deletion strains, locus YLR418C, strain cdc73, active compounds read low 1.01 | S. cerevisiae deletion strains, locus YML016C, strain PPZ1, active compounds read low 1 | S. cerevisiae deletion strains, locus YML032C, strain rad52, active compounds read low 0.994 | S. cerevisiae deletion strains, locus YML120C, strain ndi1, active compounds read low 1.02 | S. cerevisiae deletion strains, locus YML124C, strain tub3, active compounds read low 1.01 | S. cerevisiae deletion strains, locus YMR058W, strain fet3, active compounds read low 1.02 | S. cerevisiae deletion strains, locus YMR078C, strain ctf18, active compounds read low 1.02 | S. cerevisiae deletion strains, locus YMR125W, strain sto1, active compounds read low 0.995 | S. cerevisiae deletion strains, locus YMR129W, active compounds read low 1.01 | S. cerevisiae deletion strains, locus YMR205C, strain PFK2, active compounds read low 1.04 | S. cerevisiae deletion strains, locus YMR223W, strain ubp8, active compounds read low 1.03 | S. cerevisiae deletion strains, locus YMR231W, strain pep5, active compounds read low 1 | S. cerevisiae deletion strains, locus YMR263W, strain SAP30, active compounds read low 1 | S. cerevisiae deletion strains, locus YMR307W, strain GAS1, active compounds read low 1.02 | S. cerevisiae deletion strains, locus YNL067W, strain RPL9B, active compounds read low 0.988 | S. cerevisiae deletion strains, locus YNL071W, strain lat1, active compounds read low 1.01 | S. cerevisiae deletion strains, locus YNL153C, strain GIM3, active compounds read low 0.969 | S. cerevisiae deletion strains, locus YNL175C, strain NOP13, active compounds read low 0.977 | S. cerevisiae deletion strains, locus YNL183C, strain NPR1, active compounds read low 0.929 | S. cerevisiae deletion strains, locus YNL197C, strain WHI3, active compounds read low 0.984 | S. cerevisiae deletion strains, locus YNL209W, strain ssb2, active compounds read low 0.994 | S. cerevisiae deletion strains, locus YNL224C, strain SQS1, active compounds read low 0.998 | S. cerevisiae deletion strains, locus YNL233W, strain BNI4, active compounds read low 0.981 | S. cerevisiae deletion strains, locus YNL248C, strain rpa49, active compounds read low 1.03 | S. cerevisiae deletion strains, locus YNL250W, strain rad50, active compounds read low 1.02 | S. cerevisiae deletion strains, locus YNL271C, strain bni1, active compounds read low 1.01 | S. cerevisiae deletion strains, locus YNL298W, strain CLA4, active compounds read low 1.01 | S. cerevisiae deletion strains, locus YNL307C, strain MCK1, active compounds read low 1.02 | S. cerevisiae deletion strains, locus YNL322C, strain KRE1 (second series), active compounds read low 1.01 | S. cerevisiae deletion strains, locus YNR049C, strain mso1, active compounds read low 1.02 | S. cerevisiae deletion strains, locus YNR052C, strain pop2, active compounds read low 1.02 | S. cerevisiae deletion strains, locus YOL006C, strain TOP1, active compounds read low 0.997 | S. cerevisiae deletion strains, locus YOL012C, strain htz1 0.779 | S. cerevisiae deletion strains, locus YOL147C, strain pex11, active compounds read low 1.01 | S. cerevisiae deletion strains, locus YOR001W, strain rrp6, active compounds read low 1.02 | S. cerevisiae deletion strains, locus YOR061W, strain CKA2, active compounds read low 1.01 | S. cerevisiae deletion strains, locus YOR069W, strain VPS5, active compounds read low 1.01 | S. cerevisiae deletion strains, locus YOR070C, strain gyp1, active compounds read low 1 | S. cerevisiae deletion strains, locus YOR080W, strain dia2, active compounds read low 1.02 | S. cerevisiae deletion strains, locus YOR083W, strain WHI5 (second series), active compounds read low 0.983 | S. cerevisiae deletion strains, locus YOR083W, strain WHI5, active compounds read low 0.989 | S. cerevisiae deletion strains, locus YOR106W, strain vam3, active compounds read low 1.03 | S. cerevisiae deletion strains, locus YOR136W, strain idh2, active compounds read low 1.01 | S. cerevisiae deletion strains, locus YOR144C, strain elg1, active compounds read low 1.01 | S. cerevisiae deletion strains, locus YOR184W, strain ser1, active compounds read low 1.01 | S. cerevisiae deletion strains, locus YOR231W, strain MKK1, active compounds read low 0.986 | S. cerevisiae deletion strains, locus YOR265W, strain rbl2, active compounds read low 1.01 | S. cerevisiae deletion strains, locus YOR270C, strain vph1, active compounds read low 1.04 | S. cerevisiae deletion strains, locus YOR290C, strain snf2, active compounds read low 0.99 | S. cerevisiae deletion strains, locus YOR316C, strain cot1, active compounds read low 1.02 | S. cerevisiae deletion strains, locus YPL051W, strain arl3, active compounds read low 1.01 | S. cerevisiae deletion strains, locus YPL055C, strain LGE1, active compounds read low 0.96 and 0.983 | S. cerevisiae deletion strains, locus YPL078C, strain atp4, active compounds read low 1.03 | S. cerevisiae deletion strains, locus YPL106C, strain sse1, active compounds read low 0.969 | S. cerevisiae deletion strains, locus YPL240C, strain hsp82, active compounds read low 1 | S. cerevisiae deletion strains, locus YPL241C, strain CIN2, active compounds read low 1.01 and 0.99 | S. cerevisiae deletion strains, locus YPL256C, strain CLN2, active compounds read low 0.974 | S. cerevisiae deletion strains, locus YPR119W, strain clb2, active compounds read low 1.01 | S. cerevisiae deletion strains, locus YPR141C, strain kar3, active compounds read low 1.02 | S. cerevisiae deletion strains, locus YPR163C, strain tif3, active compounds read low 1.01 | S. cerevisiae deletion strains, locus YPR167C, strain met16, active compounds read low 1.01 | S. cerevisiae deletion strains, strain wtn01, active compounds read low 1.02 | S. cerevisiae strains, strain wild type, active compounds read low 1
